In the library only some 3.9% were active in any assay of this set; here they are far more common.
TWEAK-Fn14 inh = TWEAK-Fn14 signaling inhibition; TWEAK-stimulated Fn14 reporter cells, luciferase luminescence, 8 h; inhibition, % at 10 µM; 2% of 360,000 active; AID 1159606; in the data active = inhibition above about 50%
TRAIL sens C8 = caspase-8 TRAIL sensitization; NB7+C8 cells + TRAIL, ATPlite viability luminescence; inhibition (viability loss, TRAIL sensitization), % at 10 µM; 1% of 360,000 active;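 active = compounds causing at least 50% loss of cell viability in the single-dose screen, relative to plate controls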
TROY signal inh = inhibitors of TROY-dependent NF-kB signaling; AID 1347056; 0.98% of 360,000 active; Q293 LMP1-TROYcd NF-kB luciferase reporter, 4 h; inhibition, % at 10 µM;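 active = compounds whose plate-normalised and pattern-corrected inhibition of the luciferase reporter signal at the single screening dose is 50% or more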
aSyn 5UTR inh = MLPCN primary screen, SNCA 5' untranslated region; alpha-synuclein 5'UTR reporter, inhibitor activity; inhibition, % (tested at 7.5 µM); 0.82% of 300,000 active; in the data active = inhibition above about 60%; inconclusive = no clear call, values can overlap the other calls;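 also: H4 neuroglioblastoma cells stably carrying SNCA 5'UTR luciferase fusion; 0% = DMSO wells and 100% = positive control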
HIF-2a block = HIF-2a inhibition. 786-0 RCC cells HIF-2a reporter, luciferase luminescence, overnight. inhibition, % at 18.8 µM. 0.72% of 360,000 active;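 active = inhibition of the luminescence signal of 40% or more relative to plate controls, in a single-dose primary screen at 18.75 µM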
HSP90 refold inh = HSP90 refolding inhibition in rabbit reticulocyte lysate | luciferase refolding luminescence, 3 h | 0.91% of 290,000 active | inhibition, % at 5.6 µM;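 active = inhibition above the screen-wide mean plus 3 SD, computed separately per campaign, cut at about 16% in these data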;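 also: 0% = DMSO wells and 100% = 60 µM geldanamycin wells; inhibitors lower the luminescence because luciferase stays unfolded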
The depositor's hits bear a star; ? = inconclusive; nt = no result given; ! = not active in a repeat.

SMILES	TWEAK-Fn14 inh	TRAIL sens C8	TROY signal inh	aSyn 5UTR inh	HIF-2a block	HSP90 refold inh
CCCCCC[N+](C)(C)CCSSCC[N+](C)(C)CCCCCC	1	10	1	-10	14	-3
Cc1cc(C(=O)CN2C(=O)c3ccccc3S2(=O)=O)c(C)n1-c1ccccc1	94*	63*	0	120*	86*	16*
O=C(Nc1nc2c(s1)CCCC2)c1cccs1	57*	62*	2	nt	-158	13
COc1ccc(-c2nnc3n2N=C(C)CS3)cc1	-1	-3	16	19	-2	4
CCOC(=O)C(=O)CC(=O)c1ccc2c(c1)OCCO2	-4	-1	72*	-40	-79	4
O=C(Nc1ccc2ccccc2c1)C(c1ccccc1)n1c(=O)c(-c2cc3ccccc3[nH]2)nc2ccccc21 (stereo not drawn)	nt	-7	nt	nt	-35	nt
Cn1c(-c2ccccc2)n[nH]c1=S	85*	-2	-10	3	11	7
CCc1nc2c(oc3ccccc32)c(=O)[nH]1	-4	14	-16	-38	-88	-3
CCOc1ccc(C(=O)C(CCC(CN(C)C)C(=O)c2ccc(OCC)cc2)CN(C)C)cc1 (stereo not drawn)	102*	-3	50*	-10	93*	0
COc1cc([N+](=O)[O-])ccc1N/C=C/C(=O)c1cccs1	42	89*	16	21	-211	14
Cc1ccc(-c2ccc(/C=C3\C(=O)ON=C3c3ccccc3)o2)c([N+](=O)[O-])c1	27	45	-14	-48	95*	3
N/C(=N\OC(=O)c1ccc(Cl)c(Cl)c1)c1cccnc1	-4	83*	-37	-138	-150	1
Cc1nnnn1/C(=C\c1ccccc1)C(=O)OCC(=O)NC(C)(C)C	50*	12	21	-5	25	1
COc1ccc(C2c3ccc4ccccc4c3Oc3ncn(CCN4CCOCC4)c(=N)c32)cc1OC (stereo not drawn)	-2	4	19	105*	18	10
O=C1CC(=O)N(Cc2ccco2)C(=S)N1	51*	3	5	-12	25	2
CCOC(=O)C1=CCN(S(=O)(=O)c2ccccc2C)C1c1ccc(Cl)cc1 (stereo not drawn)	4	59*	-23	nt	14	nt
CC1(C(=O)Nc2cccc3cccnc23)CCN1C(=O)Cc1ccc(Cl)cc1Cl (stereo not drawn)	-18	1	11	nt	2	nt
Oc1ccc(-c2sc(Nc3ccccc3)n[n+]2-c2ccc(F)cc2)cc1	9	2	4	-44	7	-4
COc1cc2nc(Nc3ccc(C)c(C)c3)nc(N)c2cc1OC	-36	14	-43	-131	-17	-2
COc1cccc(/C=N/Nc2snc(SC)c2C#N)c1O	75*	47	42	-157	-273	-1
CCOC(=O)C(C(=O)OCC)C(Nc1cccc(Br)c1)c1ccccc1 (stereo not drawn)	71*	2	18	-1	38	1
O=C(COC(=O)CN1C(=O)C2CCCCC2C1=O)NC1CCS(=O)(=O)C1 (stereo not drawn)	-1	0	16	15	19	1
COC1=CC(=O)c2c(ccc3ncnc(N)c23)C1=O	100*	92*	54*	nt	91*	nt
C=CCn1c(-c2ccc(OC)cc2)csc1=Nc1c(C)n(C)n(-c2ccccc2)c1=O	10	9	11	10	15	-6
Cc1cc(NC(=O)/C(C#N)=C\c2ccc(-c3ccc(SC(F)F)cc3)o2)n(-c2ccccc2)n1	-64	38	33	nt	3	nt
SMILES	TWEAK-Fn14 inh	TRAIL sens C8	TROY signal inh	aSyn 5UTR inh	HIF-2a block	HSP90 refold inh
COc1ccccc1C(=O)N1CCN(c2cccc(Cl)c2)CC1	12	0	22	64*	9	-4
O=C1C(=O)c2c(ccc3ccccc23)-c2ccccc21	101*	67*	43	nt	-106	nt
N#Cc1cc(-c2ccccc2)nc(Oc2ccccc2)n1	61*	0	48	9	23	2
CCC(C)(C)C1CCC2(CC1)NC(=O)N(CC(=O)N1CCN(c3ccccc3OC)CC1)C2=O (stereo not drawn)	-9	10	-8	nt	5	nt
O=C(O)c1cccc(Br)c1	27	-2	-21	nt	5	nt
COc1ccc(-n2c(C)cc(C(=O)Cn3nnc4ccccc4c3=O)c2C)cc1	-27	37	-21	-18	-170	-3
CC1(c2nnnn2-c2ccc3c(c2)OCCO3)CCC(=O)N1Cc1cccnc1 (stereo not drawn)	79*	-4	57*	nt	-14	nt
CC1=NN(c2nc(-c3ccccc3)cs2)C(=O)C1	66*	13	55*	-15	30	8
O=C1NC[C@@H](CCCCN2C[C@H](Cc3ccc(O)cc3)N(CCC3CCCCC3)C(=O)C2=O)N(CCC2CCCCC2)C1=O	-2	-6	15	nt	3	nt
Cc1ccc(O)c(CNc2cccc3cccnc23)c1	12	2	13	-12	-4	1
COc1ccc2nc(NC(=O)C3CC(=O)N(c4ccc5c(c4)OCCO5)C3)sc2c1 (stereo not drawn)	5	-5	-16	nt	-21	nt
N#CC1=C(N)OC2=C(CCc3ccccc32)C1c1ccccc1 (stereo not drawn)	12	-32	-23	70*	-35	3
COc1cc(Nc2ccccn2)cc(C(=O)Nc2cccc(C(F)(F)F)c2)c1	50*!	33	17	21	-90	nt
CC(C)(C)OC(=O)N1CCC(NC(=O)c2[nH]cnc2C(=O)Nc2ccccc2F)CC1	17	-21	6	nt	15	nt
Cc1csc2c(N3CCN(C(=O)Nc4ccc(Cl)c(Cl)c4)CC3)ncnc12	16	0	63*	0	16	-4
CCCOc1ccc(F)cc1-c1cc(C(=O)Nc2cc(OC)c(OC)c(OC)c2)[nH]n1	64*	27	9	nt	-41	nt
NC(=O)[C@H]1CC2(CC(c3cccc(NC(=O)COc4ccc(Cl)cc4)c3)=NO2)CN1C(=O)C(c1ccccc1)c1ccccc1 (stereo partly drawn)	57*	23	33	0	-54	nt
CC(=O)NC1=NC(=O)/C(=C/c2cn(C(C)=O)nc2-c2ccccc2)S1	74*	-13	43	-10	6	-3

Screening data as filed in PubChem.
